This passage reports growth inhibition results from PubChem BioAssay (NCI).

A short description of assay [1]: NCI Yeast Anticancer Drug Screen. Data for the rad50 strain (AID 155).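 Note: 0% = growth of vehicle-only cultures of the same strain.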 As to conditions: S. cerevisiae rad50 strain growth inhibition; at 50.0 µM; hits give high values. The gist of the method: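 Vehicle-treated cultures provide the reference for the growth inhibition reported for compound-exposed, repair-deficient yeast.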
Assay [2] can be described thus: NCI Yeast Anticancer Drug Screen. Data for the mec2-1 strain (AID 157). The note with it: S. cerevisiae mec2-1 strain, at 50.0 µM, hits give high values. The method in brief: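 mec2-1 yeast strain, carrying an alteration in DNA damage repair or cell cycle control, was exposed to compounds; growth inhibition was measured relative to vehicle-treated controls.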
The nature of assay [3]: NCI Yeast Anticancer Drug Screen. Data for the sgs1 mgt1 strain (AID 161).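 Note: 0% = growth of cultures given vehicle only.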 As to conditions: S. cerevisiae sgs1 mgt1 strain, at 50.0 µM, hits give high values. The gist of the method:
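This yeast growth screen uses a strain with defined DNA-repair lesions; compound-treated growth is compared with vehicle-treated growth.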

Assay [4] is described as follows: NCI Yeast Anticancer Drug Screen. Data for the cln2 rad14 strain (AID 165).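 Note: 0% = growth equal to vehicle treated cultures.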 As to conditions: S. cerevisiae cln2 rad14 strain, at 50.0 µM, hits give high values. The method in brief:
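Yeast carrying cln2 and rad14 alterations (cell cycle control and DNA damage repair) were exposed to compounds. Growth inhibition was measured against vehicle-treated controls.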

A short description of assay [5]: NCI Yeast Anticancer Drug Screen. Data for the bub3 strain (AID 167). The note with it: S. cerevisiae bub3 mutant strain, at 50.0 µM, hits give high values. The gist of the method:
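Mutant yeast screening strain plus compound; vehicle-treated cultures serve as the 0% inhibition reference.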

Assay [6] in a line: NCI Yeast Anticancer Drug Screen. Data for the mlh1 rad18 strain (AID 175). As to conditions: S. cerevisiae mlh1 rad18 strain growth inhibition; at 50.0 µM; hits give high values. The method in brief: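 Growth inhibition of the yeast strain was measured after compound exposure and expressed relative to vehicle-treated controls. The strain carries defined defects in DNA damage repair.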

Compounds without any hit were thinned out: in the full panel of roughly 79,000, 15% have a hit. A number with no mark means an inactive call. Active and inactive are the calls of the source. Cut-off read from the data, not from the text of the source: active = growth inhibition above about 70%; inactive = the rest.

`COC1/C=C\OC2(C)Oc3c(C)c(O)c4c(c3C2=O)C(=O)C(Br)=C(NC(=O)/C(C)=C\C=C/C(C)C(O)C(C)C(O)C(C)C(OC(C)=O)C1C)C4=O` (stereo not given): the growth inhibition is 16.1% in assay [1]; 13.8% in assay [2]; 22.4% in assay [3]; 22.2% in assay [4]; 14.8% in assay [5]; 20.5% in assay [6].

In the case of `C[n+]1ccc(NN)cc1`, the growth inhibition in assay [1] is -3.5%; in assay [2], -15.8%; in assay [3] it was 20.3%; in assay [4] it was 12.6%; in assay [5], 17.6%; in assay [6], 4.4%.

Turning to `N#Cc1ccc2ccccc2c1`, the growth inhibition in assay [1] was 4.65%; in assay [2], -7%; in assay [3], 3%; in assay [4], -4.65%; in assay [5] it was 10.7%; in assay [6], -16.8%.

For the molecule `Cc1ccccc1C1OC2=C(Nc3ccc(Cl)cc3N2)C1=O` (stereo not given), the growth inhibition was 15.6% in assay [1]; -1.65% in assay [2]; 10.3% in assay [3]; 9.85% in assay [4]; -11.8% in assay [5]; 25.2% in assay [6].

In the case of `Cc1c(N)nc(C(CC(N)=O)NCC(N)C(N)=O)nc1C(=O)NC(C(=O)NC(C)C(O)C(C)C(=O)NC(C(=O)NCCc1nc(-c2nc(C(=O)NCCC[S+](C)CC(N)=O)cs2)cs1)C(C)O)C(OC1OC(CO)C(O)C(O)C1OC1OC(CO)C(O)C(OC(N)=O)C1O)c1cnc[nH]1` (stereo not given), the growth inhibition in assay [1] was 63.9%; in assay [2], 58.9%; in assay [3] it was 71.7% (active); in assay [4] it was 56.9%; in assay [5], 80% (active); in assay [6], 75.7% (active).

On to `Cc1c(N=Nc2cccc(F)c2)c(-c2ccccc2)nn1C(=S)S`, for which the growth inhibition in assay [1] was 20.2%; in assay [2] it was 5.25%; in assay [3], 11.7%; in assay [4], 15.9%; in assay [5] it was 26.8%; in assay [6], 16.7%.

With `CCC(C)OC(=O)/C=C/c1ccccc1` (stereo not given), the growth inhibition in assay [1] is 1.35%; in assay [2], 3.15%; in assay [3], -1.8%; in assay [4], -0.25%; in assay [5], -10.2%; in assay [6] it was -10.6%.

On to `CCCC(O)CO` (stereo not given), for which the growth inhibition was 5.55% in assay [1]; 1.9% in assay [2]; 0.15% in assay [3]; -0.6% in assay [4]; -0.5% in assay [5]; 40.2% in assay [6].

For `N#Cc1cc([N+](=O)[O-])ccc1NC(=O)C(=O)C(C(=O)/C=C/c1ccccc1)C1OC(=O)c2ccccc21` (stereo not given), the growth inhibition is -1.05% in assay [1]; -15.9% in assay [2]; -41.2% in assay [3]; 5.55% in assay [4]; -15.2% in assay [5]; 8.95% in assay [6].

For `CCCC1c2c(cc(=O)[nH]c2O)C(=O)N1Cc1ccccc1` (stereo not given), the growth inhibition is -10.2% in assay [1]; -16.5% in assay [2]; -14.4% in assay [3]; 17.8% in assay [4]; -17.6% in assay [5]; -0.9% in assay [6].

As for `NC(=O)CNC(=O)[C@@H]1C[C@@H](OCCC(=O)O)CN1C(=O)OCc1ccccc1`, the growth inhibition in assay [1] is -32.2%; in assay [2] it was -8.75%; in assay [3], -24.5%; in assay [4], 4.1%; in assay [5] it was 14.5%; in assay [6], 4.95%.

With `CSc1nc(-c2ccc(C)cc2)c(C#N)c(=O)[nH]1`, the growth inhibition is 6.25% in assay [1]; 4.9% in assay [2]; -9.45% in assay [3]; 24.2% in assay [4]; 0.4% in assay [5]; -55.9% in assay [6].

Take `O=C(Nc1cccc(Cl)c1Cl)Oc1cccc2ccccc12`: the growth inhibition in assay [1] is 21.4%; in assay [2], 5.15%; in assay [3] it was 12.4%; in assay [4], 8.65%; in assay [5] it was 24.5%; in assay [6], 16.4%.

As for `O=C(CC1NCCS1)OCc1ccc(Br)cc1` (stereo not given), the growth inhibition in assay [1] is 26.5%; in assay [2], 14.1%; in assay [3] it was 9.8%; in assay [4] it was 24.7%; in assay [5], 16.9%; in assay [6] it was 50%.

`CN(CCC(=O)c1ccc2ccccc2c1)Cc1ccccc1`: the growth inhibition in assay [1] is 16.4%; in assay [2] it was 3%; in assay [3], 27.4%; in assay [4], -1.45%; in assay [5] it was 8%; in assay [6], 20.7%.

As to `O=C(O)CCC1CCCO1` (stereo not given), the growth inhibition in assay [1] was -5.4%; in assay [2], -9.35%; in assay [3], -9.3%; in assay [4] it was 10.2%; in assay [5], 15.3%; in assay [6] it was -0.6%.

For `CC1(C#N)CC/C(=C\c2ccc3c(c2)OCO3)C(=O)C1` (stereo not given), the growth inhibition is 0.3% in assay [1]; 16.9% in assay [2]; 4.75% in assay [3]; -1.1% in assay [4]; -6.7% in assay [5]; -4.6% in assay [6].

Take `CC1=N/C(=C\c2ccc(N)cc2)C(=O)N1Nc1nnc(NN2C(=O)/C(=C/c3ccc(N)cc3)N=C2C)c2ccccc12`: the growth inhibition in assay [1] is -11.7%; in assay [2], -13.3%; in assay [3] it was 1.2%; in assay [4], 7.35%; in assay [5], -30.4%; in assay [6] it was -2.35%.

For the molecule `COc1cc(Br)c(CC(=O)c2ccc3c(c2)OCO3)cc1OC`, the growth inhibition in assay [1] was 1.65%; in assay [2] it was 12.8%; in assay [3], 7.9%; in assay [4], -0.7%; in assay [5] it was 0%; in assay [6], 15.2%.

As for `CCOc1ccccc1NC(=O)C1=C(C)NC(C)=C(C(=O)Nc2ccccc2OCC)C1c1ccc(NC(C)=O)cc1`, the growth inhibition was -30.1% in assay [1]; -10.8% in assay [2]; -15.4% in assay [3]; -5.9% in assay [4]; -22.2% in assay [5]; 11.7% in assay [6].
